Source: ChEMBL document CHEMBL3433997, “St. Jude Leishmania screening dataset” (2016)

Assays:
Assay type in all cases: functional
[1] = molecular target: Solute carrier family 2, facilitated glucose transporter member 1 (Homo sapiens) (UniProt P11166); experiment: ST_JUDE_LEISH: Cytotoxicity at 2uM final concentration against transgenic Leishmania Mexicana promastigotes LmGLUT1 that are glucose transport deficient and complemented with the human glucose transporter GLUT1. Activity is measured by DNA content using SYBR green in vitro
Solute carrier family 2, facilitated glucose transporter member 1 (Homo sapiens), sequence (P11166 whole entry): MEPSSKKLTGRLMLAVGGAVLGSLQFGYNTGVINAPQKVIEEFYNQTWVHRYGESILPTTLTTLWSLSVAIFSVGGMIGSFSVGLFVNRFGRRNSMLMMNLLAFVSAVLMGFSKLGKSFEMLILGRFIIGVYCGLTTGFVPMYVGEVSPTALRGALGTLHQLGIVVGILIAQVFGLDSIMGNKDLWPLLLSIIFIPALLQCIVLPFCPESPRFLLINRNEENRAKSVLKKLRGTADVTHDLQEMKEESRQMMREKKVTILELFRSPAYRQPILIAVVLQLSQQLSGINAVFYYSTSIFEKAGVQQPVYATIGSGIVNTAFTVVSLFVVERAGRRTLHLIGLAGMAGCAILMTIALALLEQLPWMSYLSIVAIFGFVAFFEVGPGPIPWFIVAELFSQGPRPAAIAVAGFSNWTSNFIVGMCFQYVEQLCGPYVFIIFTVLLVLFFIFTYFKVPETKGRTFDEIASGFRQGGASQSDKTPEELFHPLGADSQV

[2] = molecular target: Hexose transporter 1 (Plasmodium falciparum) (UniProt O97467); experiment: ST_JUDE_LEISH: Cytotoxicity at 2uM final concentration against transgenic Leishmania Mexicana promastigotes LmPfHT that are glucose transport deficient and complemented with the Plasmodium falciparum hexose transporter. Activity is measured by DNA content using SYBR green in vitro
[3] = molecular target: Glucose transporter (Leishmania mexicana) (UniProt O61059); experiment: ST_JUDE_LEISH: Cytotoxicity at 2uM final concentration against transgenic Leishmania Mexicana promastigotes LmGT2 that are glucose transport deficient and complemented with the L. Mexicana glucose transporter 2. Activity is measured by DNA content using SYBR green in vitro

SMILES | inhibition [1] [%] | inhibition [2] [%] | inhibition [3] [%]
COCC(=O)N(Cc1ccccc1-c1cccc(CNCCc2ccccc2)c1)C1CCN(Cc2ccccc2)CC1 | 0.81 | 0.92 | 3.9
Oc1ccc(CN2CCN(CCOC(c3ccc(F)cc3)c3ccc(F)cc3)CC2)cc1Cl | 4.68 | -0.31 | -0.74
CC(Cc1ccc(OCc2ccccc2)cc1)NCC(O)c1cccc(Cl)c1 (stereo unspecified) | 5.48 | 3.61 | 4.23
NCc1ccc(-c2ccccc2CN(C(=O)Nc2ccccc2)C2CCN(Cc3ccccc3)CC2)cc1 | 2.32 | 1.83 | -3.48
NCC(=O)c1cc2c(cc1N)OCCO2 | 8.91 | 9.43 | 3.9
Cc1[nH]c2ccc(NS(C)(=O)=O)cc2c1C1CCN(CC2CCN(C(=O)/C=C/c3ccc(Cl)c(Cl)c3)CC2)CC1 | -0.42 | 1.08 | -0.21
CN(c1ccc(NC(=O)CCOc2ccccc2)cc1)C1CCN(Cc2cccc(O)c2)CC1 | 1.64 | -0.45 | -0.97
